The values that follow come from PubChem BioAssay.

The structures appear in SMILES notation. Calls of active or inactive are those of the source.

In experiment [1] the test system is PRMT1 (protein arginine N-methyltransferase 1). The experiment is described as follows: small molecules binding arginine methyltransferase PRMT1 – biochemical, small-molecule microarray, 635 nm fluorescence, primary screen (AID 1088).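 Note: binding of Prmt1 protein to compounds spotted on small-molecule microarray slides.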 Conditions: higher = more signal.
The nature of experiment [2]: growth effects on S. cerevisiae YJM789 – YJM789 clinical isolate, OD600, 24 h, basal, primary screen (AID 1089).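 Note: growth of clinical yeast isolate S. cerevisiae YJM 789 seeded 1000 cells per well; test concentration not given here.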 Conditions: higher = more signal, called active from +8 up or from −8 down.
Experiment [3] in a line: S. pombe growth modifiers, basal conditions – strain 972, OD600, 24 h, no modulator, primary screen (AID 1090).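 Note: basal condition with compound alone and no growth modifier present; test concentration not given here.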 Conditions: S. pombe 972 growth, higher = more signal, called active from +8 up or from −8 down.
Experiment [4] is described as follows: budding yeast growth modifiers under rapamycin – strain BY4716, OD600, 96 h, primary screen (AID 1091). Note: test concentration not given here. The following applies: S. cerevisiae BY4716 + rapamycin, higher = more signal, called active from +8 up or from −8 down.
The target in experiment [5] is Torsin-1A-interacting protein 2 (Homo sapiens) (UniProt Q8NFQ8). The experiment is described as follows: small molecules binding lysate-expressed LULL1 – cell lysate, human LULL1 lysate, 635/667 nm fluorescence, primary screen (AID 1092).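 Note: probe is lysate of COS7 cells overexpressing human LULL1; score merges per-feature 667 nm fluorescence with signal-to-noise.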 Conditions: small-molecule microarray, hLULL1 lysate binding, 635 nm fluorescence; higher = more signal.
Sequence of Torsin-1A-interacting protein 2 (Homo sapiens) (Q8NFQ8 whole entry, looked up): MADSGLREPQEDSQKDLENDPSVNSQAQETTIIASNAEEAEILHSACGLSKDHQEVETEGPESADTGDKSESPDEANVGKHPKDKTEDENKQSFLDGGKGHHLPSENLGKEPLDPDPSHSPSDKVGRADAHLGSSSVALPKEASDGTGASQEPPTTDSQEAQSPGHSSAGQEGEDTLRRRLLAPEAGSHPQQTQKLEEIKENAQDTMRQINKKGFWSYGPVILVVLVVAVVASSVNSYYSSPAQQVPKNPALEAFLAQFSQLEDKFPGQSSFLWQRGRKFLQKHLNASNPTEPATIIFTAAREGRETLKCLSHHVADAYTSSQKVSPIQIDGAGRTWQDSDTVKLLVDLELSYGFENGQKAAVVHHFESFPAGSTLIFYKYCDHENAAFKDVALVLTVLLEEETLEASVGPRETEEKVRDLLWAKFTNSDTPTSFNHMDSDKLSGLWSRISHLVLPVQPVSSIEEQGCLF
Experiment [6] in a line: optical density change of DRC41 E. coli – strain DRC41, OD650, 24 h, E. coli filamentation project, primary screen (AID 1093).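 Note: MC1000 strain lacking acrAB efflux and sulA so SOS filamentation is blocked; test concentration not given here.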 The following applies: E. coli DRC41 growth, higher = more signal, called active from +8 up or from −8 down.
The nature of experiment [7]: probe aLefty2 binding to arrayed compounds – biochemical, biotinylated probe, 635/667 nm fluorescence, primary screen (AID 1094).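 Note: score merges spot fluorescence near 667 nm with spot signal-to-noise ratio.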 Conditions: small-molecule microarray, higher = more signal.
The subject of experiment [8] is Noggin (protein binding on small-molecule microarray). The experiment is described as follows: small molecules binding Noggin protein – biochemical, 635/667 nm fluorescence, primary screen (AID 1095).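 Note: score merges 667 nm feature fluorescence with signal to noise over triplicate slides.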 The following applies: 635 nm fluorescence, higher = more signal.
The target of experiment [9] is Neurogenic locus notch homolog protein 3 (Homo sapiens) (UniProt Q9UM47). Put plainly: small molecules binding NOTCH3 protein – biochemical, 635/667 nm fluorescence, primary screen (AID 1096). The following applies: small-molecule microarray, 635 nm fluorescence, higher = more signal.
Sequence of Neurogenic locus notch homolog protein 3 (Homo sapiens) (Q9UM47 whole entry, looked up): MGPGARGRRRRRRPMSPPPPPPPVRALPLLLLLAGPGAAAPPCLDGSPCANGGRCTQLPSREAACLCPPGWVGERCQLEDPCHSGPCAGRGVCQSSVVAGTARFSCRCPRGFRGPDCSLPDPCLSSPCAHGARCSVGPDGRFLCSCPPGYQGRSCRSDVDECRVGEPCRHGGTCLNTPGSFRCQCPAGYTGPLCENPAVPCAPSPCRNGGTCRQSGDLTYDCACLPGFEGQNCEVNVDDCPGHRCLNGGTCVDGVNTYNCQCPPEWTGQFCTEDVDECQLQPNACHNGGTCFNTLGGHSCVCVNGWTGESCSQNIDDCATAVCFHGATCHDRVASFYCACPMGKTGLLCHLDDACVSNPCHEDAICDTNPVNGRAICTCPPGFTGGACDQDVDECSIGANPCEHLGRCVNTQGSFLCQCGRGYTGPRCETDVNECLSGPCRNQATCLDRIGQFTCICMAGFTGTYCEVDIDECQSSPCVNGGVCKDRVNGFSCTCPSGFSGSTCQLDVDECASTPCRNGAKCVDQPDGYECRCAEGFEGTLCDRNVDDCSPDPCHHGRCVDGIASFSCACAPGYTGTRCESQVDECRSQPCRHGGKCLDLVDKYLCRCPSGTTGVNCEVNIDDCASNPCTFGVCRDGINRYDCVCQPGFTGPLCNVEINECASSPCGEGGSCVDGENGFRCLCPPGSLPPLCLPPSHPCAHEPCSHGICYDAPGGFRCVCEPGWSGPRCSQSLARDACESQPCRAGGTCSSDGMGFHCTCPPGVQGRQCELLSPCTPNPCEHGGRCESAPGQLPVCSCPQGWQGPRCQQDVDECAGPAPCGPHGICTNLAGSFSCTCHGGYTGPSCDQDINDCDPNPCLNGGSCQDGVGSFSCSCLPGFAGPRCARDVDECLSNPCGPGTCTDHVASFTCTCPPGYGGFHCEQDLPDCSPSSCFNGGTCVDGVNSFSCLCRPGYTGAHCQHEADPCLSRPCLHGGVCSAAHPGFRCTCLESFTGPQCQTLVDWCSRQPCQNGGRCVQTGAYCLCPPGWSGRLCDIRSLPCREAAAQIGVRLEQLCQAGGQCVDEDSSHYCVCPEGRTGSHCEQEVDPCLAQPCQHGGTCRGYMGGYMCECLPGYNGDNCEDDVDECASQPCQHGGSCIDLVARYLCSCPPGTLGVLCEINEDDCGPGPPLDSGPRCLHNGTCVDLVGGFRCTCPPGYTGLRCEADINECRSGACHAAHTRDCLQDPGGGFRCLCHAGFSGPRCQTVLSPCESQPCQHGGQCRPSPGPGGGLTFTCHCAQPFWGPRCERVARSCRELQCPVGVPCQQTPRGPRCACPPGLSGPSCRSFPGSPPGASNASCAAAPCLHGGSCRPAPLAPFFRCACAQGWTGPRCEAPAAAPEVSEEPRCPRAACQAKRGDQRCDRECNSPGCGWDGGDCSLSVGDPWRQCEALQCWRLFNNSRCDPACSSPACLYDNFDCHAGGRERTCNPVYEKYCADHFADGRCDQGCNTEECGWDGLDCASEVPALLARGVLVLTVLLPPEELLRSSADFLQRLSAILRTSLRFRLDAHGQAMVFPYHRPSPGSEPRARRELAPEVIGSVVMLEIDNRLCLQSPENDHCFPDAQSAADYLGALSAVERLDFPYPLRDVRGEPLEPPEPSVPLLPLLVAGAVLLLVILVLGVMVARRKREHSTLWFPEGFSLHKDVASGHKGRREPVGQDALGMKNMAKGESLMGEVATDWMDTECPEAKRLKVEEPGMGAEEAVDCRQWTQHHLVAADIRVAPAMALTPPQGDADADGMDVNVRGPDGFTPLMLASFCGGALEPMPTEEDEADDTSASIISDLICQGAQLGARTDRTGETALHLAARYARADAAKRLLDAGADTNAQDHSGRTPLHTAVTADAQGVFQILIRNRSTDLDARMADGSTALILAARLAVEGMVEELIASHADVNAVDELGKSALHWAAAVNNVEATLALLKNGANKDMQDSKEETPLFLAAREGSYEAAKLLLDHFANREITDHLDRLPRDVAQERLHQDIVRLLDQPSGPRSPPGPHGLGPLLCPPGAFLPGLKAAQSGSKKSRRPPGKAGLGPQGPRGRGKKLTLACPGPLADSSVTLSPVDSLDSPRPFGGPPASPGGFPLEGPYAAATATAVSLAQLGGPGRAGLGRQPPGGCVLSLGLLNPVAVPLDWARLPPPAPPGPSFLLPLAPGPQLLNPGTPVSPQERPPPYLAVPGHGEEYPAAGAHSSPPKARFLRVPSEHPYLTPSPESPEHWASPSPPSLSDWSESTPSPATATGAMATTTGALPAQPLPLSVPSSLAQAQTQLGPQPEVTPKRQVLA
Experiment [10] can be described thus: probe aEGFR binding to arrayed compounds – biochemical, biotinylated probe, 635/667 nm fluorescence, primary screen (AID 1097).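 Note: probe is a biotinylated anti-EGFR antibody binding compounds printed on slides; score combines fluorescence near 667 nm and signal to noise of each spot.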 Conditions: small-molecule microarray, higher = more signal.
Experiment [11] has as its system Plasmodium falciparum Sir2 (PF13_0152, Sir2A). Put plainly: Plasmodium falciparum Sir2A binding compounds – biochemical, small-molecule microarray, 635 nm fluorescence, primary screen (AID 1098).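 Note: score merges spot fluorescence intensity with its signal-to-noise ratio.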 Conditions: fluorescence 635 nm, higher = more signal.
Experiment [12] is described as follows: probe aDKK1 binding to arrayed compounds – biochemical, biotinylated probe, 635/667 nm fluorescence, primary screen (AID 1099).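 Note: score merges 667nm spot fluorescence with signal to noise across triplicate slides; reference of the scale not given here.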 The following applies: small-molecule microarray, higher = more signal.
Experiment [13] in a line: probe aCHRDL2 binding to arrayed compounds – biochemical, biotinylated probe, 635/667 nm fluorescence, primary screen (AID 1100). The following applies: small-molecule microarray, higher = more signal.
Experiment [14] in a line: change in splice reporter luminescence, either direction, cell-based, HEK293, spliceosome inhibition project, primary screen (AID 1101).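 Note: HEK293 cells carrying a splicing-competent luciferase reporter gene; test concentration not given here.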 Conditions: HEK293 splicing luciferase reporter, 24 h, higher = more signal, called active from +8 up or from −8 down. Background: Reporter assays use an easily measured gene product as a stand-in for the process of interest.
The target in experiment [15] is Fibroblast growth factor 10 (Homo sapiens) (UniProt O15520). The experiment is described as follows: compounds binding fibroblast growth factor 10 – biochemical, small-molecule microarray, 635 nm fluorescence, primary screen (AID 1102). Conditions: FGF10 binding, fluorescence 635 nm, higher = more signal.
Sequence of Fibroblast growth factor 10 (Homo sapiens) (O15520 whole entry, looked up): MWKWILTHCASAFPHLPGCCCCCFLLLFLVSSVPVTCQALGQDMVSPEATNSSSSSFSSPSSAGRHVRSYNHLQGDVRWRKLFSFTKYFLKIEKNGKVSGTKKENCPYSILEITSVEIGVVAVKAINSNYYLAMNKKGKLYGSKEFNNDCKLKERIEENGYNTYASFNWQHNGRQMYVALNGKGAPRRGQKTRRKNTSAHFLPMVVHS
In experiment [16] the test system is glycogen synthase kinase-3 (GSK3A per assay name; protocol says GSK3B). Put plainly: compounds binding glycogen synthase kinase-3 – biochemical, small-molecule microarray, 635 nm fluorescence, GSK3A, primary screen (AID 1103). Note: the record names both GSK3A and GSK3B. The following applies: fluorescence 635 nm, higher = more signal.
Experiment [17] deals with Epidermal growth factor receptor (Homo sapiens) (UniProt P00533). The experiment is described as follows: compounds binding epidermal growth factor receptor – biochemical, small-molecule microarray, 635 nm fluorescence, primary screen (AID 1104).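 Note: score merges 667 nm emission intensity with spot signal to noise over triplicate slides.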 The following applies: EGFR binding, higher = more signal.
Sequence of Epidermal growth factor receptor (Homo sapiens) (P00533 whole entry, looked up): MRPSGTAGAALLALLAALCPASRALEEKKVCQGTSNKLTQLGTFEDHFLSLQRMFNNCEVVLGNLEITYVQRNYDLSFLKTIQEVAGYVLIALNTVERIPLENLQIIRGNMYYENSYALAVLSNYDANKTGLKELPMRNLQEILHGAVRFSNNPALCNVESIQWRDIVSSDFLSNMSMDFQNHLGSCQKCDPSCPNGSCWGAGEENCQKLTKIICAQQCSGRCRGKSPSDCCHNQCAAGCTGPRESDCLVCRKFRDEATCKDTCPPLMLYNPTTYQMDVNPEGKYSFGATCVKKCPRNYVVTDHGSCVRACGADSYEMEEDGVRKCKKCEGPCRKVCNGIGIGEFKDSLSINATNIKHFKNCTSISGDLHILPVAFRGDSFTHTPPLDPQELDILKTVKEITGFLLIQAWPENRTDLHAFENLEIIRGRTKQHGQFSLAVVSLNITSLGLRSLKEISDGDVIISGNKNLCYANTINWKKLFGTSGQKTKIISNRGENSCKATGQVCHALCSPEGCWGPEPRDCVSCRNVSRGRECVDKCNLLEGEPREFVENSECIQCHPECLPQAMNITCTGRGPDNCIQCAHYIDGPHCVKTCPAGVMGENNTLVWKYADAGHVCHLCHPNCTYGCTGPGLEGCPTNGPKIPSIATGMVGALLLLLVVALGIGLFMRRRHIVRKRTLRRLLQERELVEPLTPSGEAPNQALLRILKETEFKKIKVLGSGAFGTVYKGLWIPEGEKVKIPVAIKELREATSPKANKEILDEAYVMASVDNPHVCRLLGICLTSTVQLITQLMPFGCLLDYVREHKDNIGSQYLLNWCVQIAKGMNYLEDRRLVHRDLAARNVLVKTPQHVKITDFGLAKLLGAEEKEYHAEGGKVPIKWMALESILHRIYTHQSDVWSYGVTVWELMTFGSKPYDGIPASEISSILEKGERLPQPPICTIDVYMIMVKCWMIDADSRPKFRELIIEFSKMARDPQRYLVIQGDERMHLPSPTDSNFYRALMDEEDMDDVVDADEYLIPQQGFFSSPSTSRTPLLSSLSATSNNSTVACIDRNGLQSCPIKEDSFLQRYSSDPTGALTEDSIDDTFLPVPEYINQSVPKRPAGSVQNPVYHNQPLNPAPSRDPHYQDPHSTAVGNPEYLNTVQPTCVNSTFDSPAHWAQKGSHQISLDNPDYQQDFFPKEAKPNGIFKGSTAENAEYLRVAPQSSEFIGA
Experiment [18] concerns the target Follistatin-related protein 3 (Homo sapiens) (UniProt O95633). The experiment is described as follows: compounds binding follistatin-related protein 3 – biochemical, small-molecule microarray, 635 nm fluorescence, primary screen (AID 1105).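 Note: score merges emission near 667 nm and signal to noise per printed spot across three slides.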 The following applies: FSTL3 binding, higher = more signal.
Experiment [19] concerns the target Dickkopf-related protein 1 (Homo sapiens) (UniProt O94907). The experiment is described as follows: small molecules binding DKK1 protein – biochemical, small-molecule microarray, 635 nm fluorescence scan, primary screen (AID 1106).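 Note: score merges emission near 667 nm with signal to noise over three replicate slides.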 The following applies: higher = more signal.
Experiment [20] has as its system Inhibin beta A chain (activin A). The experiment is described as follows: small molecules binding activin A – biochemical, small-molecule microarray, 635 nm fluorescence scan, primary screen (AID 1107).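 Note: mouse activin A protein probed at 4.33 µg/mL on printed slides; score merges bound-protein fluorescence near 667 nm with spot signal-to-noise.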 Conditions: INHBA, higher = more signal.

Sequence of Dickkopf-related protein 1 (Homo sapiens) (O94907 whole entry, looked up): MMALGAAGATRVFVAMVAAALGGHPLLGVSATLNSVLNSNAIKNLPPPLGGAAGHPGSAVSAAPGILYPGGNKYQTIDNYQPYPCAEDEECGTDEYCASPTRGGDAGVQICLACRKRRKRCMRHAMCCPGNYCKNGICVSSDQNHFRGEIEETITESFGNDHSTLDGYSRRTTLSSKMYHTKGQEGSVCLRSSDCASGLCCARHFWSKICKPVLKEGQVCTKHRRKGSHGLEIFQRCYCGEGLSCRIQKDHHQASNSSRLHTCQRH
Sequence of Follistatin-related protein 3 (Homo sapiens) (O95633 whole entry, looked up): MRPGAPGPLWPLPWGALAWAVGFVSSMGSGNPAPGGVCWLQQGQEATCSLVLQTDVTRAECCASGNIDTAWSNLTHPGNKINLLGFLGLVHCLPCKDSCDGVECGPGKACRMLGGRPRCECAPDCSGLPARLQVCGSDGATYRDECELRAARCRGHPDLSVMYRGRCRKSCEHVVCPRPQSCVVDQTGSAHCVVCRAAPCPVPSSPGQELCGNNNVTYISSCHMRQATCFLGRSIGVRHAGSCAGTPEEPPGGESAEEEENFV

For the compound `COC(=O)[C@@H]1CC[C@H](C)[C@@H](c2ccc(Br)cc2)N1`, the composite z-score in experiment [1] was -2.1; in experiment [5], 1.24; in experiment [7] it was 0.195; in [8], -0.265; in experiment [9] it was -1.19; in [10], -0.044. For the same compound, the composite z-score in experiment [11] is -0.725; in experiment [12], 0.297; in experiment [13], 0.321; in experiment [15] it was -0.0529; in [16], -0.879; in [17] it was 0.377. In addition, the composite z-score is -0.391 in experiment [18], 0.187 in experiment [19] and 0.894 in experiment [20]. In addition, the z-score in experiment [2] was 0.826 (inactive); in experiment [3], 0.771 (inactive); in experiment [4], 1.08 (inactive); in [6] it was 0.532 (inactive); in experiment [14] it was -0.181 (inactive).
With `COc1ccc(COC(=O)NN=C2C[C@@H](O)[C@@H](O)[C@@H]3[C@@H]4C(=O)N(C[C@@H]5CCCO5)C(=O)[C@@H]4CC[C@@H]23)cc1`, the composite z-score was 0.674 in experiment [1]; 0.486 in [5]; -0.145 in [7]; 0.585 in experiment [8]; 0.106 in experiment [9]; -0.1 in experiment [10]. Also, the composite z-score in experiment [11] is 1.06; in [12], -0.288; in experiment [13] it was -0.241; in experiment [15] it was 1.01; in [16], 0.0003; in [17] it was -0.127. The values for the composite z-score in experiment [18], in [19] and in [20] were -0.139, 0.0237 and 0.203, respectively. Further, the z-score is 0.137 (inactive) in [2]; 0.467 (inactive) in experiment [3]; -0.389 (inactive) in experiment [4]; 0.859 (inactive) in [6]; -0.00678 (inactive) in [14].
In the case of `CC(CCN1CCc2nc(-c3ccccc3)c(-c3ccccc3)cc2C1)=NO[C@H](C)c1cn([C@H](CO)Cc2ccccc2)nn1`, the composite z-score in [1] is 0.485; in experiment [5], 0.381; in experiment [7], 0.0272; in experiment [8], 0.622; in experiment [9], -0.0395; in [10] it was -0.122. Besides, the composite z-score in [11] was 0.343; in experiment [12] it was -0.0154; in experiment [13], 0.407; in experiment [15], -0.356; in experiment [16] it was -0.135; in [17], -0.0273. In addition, the figures for the composite z-score in [18], in experiment [19] and in experiment [20] were 0.177, -0.193 and 1.09, respectively. Besides, the z-score in experiment [2] is -0.0115 (inactive); in experiment [3], -0.989 (inactive); in experiment [4] it was -4.22 (inactive); in experiment [6] it was 0.561 (inactive); in experiment [14], -0.534 (inactive).
For the compound `C=C(C)C(=O)OC[C@H]1CN2[C@@H](CC[C@@H](C)[C@@H]2c2ccc(Br)cc2)C(=O)O1`, the composite z-score in [1] was 0.164; in experiment [5] it was 0.162; in [7] it was -0.166; in [8] it was 0.195; in experiment [9] it was -0.775; in experiment [10], -0.144. For the same compound, the composite z-score in experiment [11] is 0.789; in experiment [12], -0.366; in experiment [13], -0.264; in experiment [15] it was 0.261; in experiment [16] it was 0.179; in experiment [17] it was 0.135. Also, the composite z-score in experiment [18] is -0.214; in experiment [19] it was 0.302; in experiment [20], 1.26. The z-score in [2] was 0.0739 (inactive); in [3] it was -3.38 (inactive); in experiment [4], -0.424 (inactive); in experiment [6], 0.436 (inactive); in experiment [14], -0.286 (inactive).
Consider `C#CCCCON=C1C[C@@H](O)[C@@H](O)[C@@H]2[C@@H]3C(=O)N([C@@H](C)c4ccccc4)C(=O)[C@@H]3CC[C@@H]12`, for which the composite z-score in [1] was -0.0587; in [5], -0.148; in experiment [7], -0.161; in experiment [8] it was -0.225; in experiment [9], -0.746; in [10], -0.1. Moreover, the composite z-score in [11] is 0.563; in experiment [12], -0.292; in experiment [13] it was 0.0951; in [15], -0.723; in experiment [16], -0.521; in experiment [17], 0.377. Besides, the composite z-score is -0.447 in [18], -0.67 in [19] and 0.718 in experiment [20]. The z-score in experiment [2] was 0.837 (inactive); in [3] it was 1.4 (inactive); in experiment [4], 1.26 (inactive); in experiment [6], 0.761 (inactive); in experiment [14] it was -0.0154 (inactive).
